{
  "source": "ChEMBL document CHEMBL3988442",
  "about": "“University of Dundee, Small-Polar-MMV Screening Library” (2021)",
  "data": [
    {"biological_target": "AMP-activated protein kinase, AMPK (Homo sapiens) (UniProt P54646+O43741+P54619+Q9UGJ0+Q9Y478+Q13131+Q9UGI9)", "assay": "AMP-dependent Kinase enzyme assay. An in vitro enzyme assay that detects ADP turnover that is directly proportional to AMPK activity. This uses naive AMPK that is activated during the assay with MK-8722", "type": "functional", "parameters": "scale not given: direction of the effect not stated beside the values", "details": "30 µM", "units": {"Percent Effect": "%"}, "values": [
      {"smiles": "CN(CC1(CO)CCC1)c1nc2c(c(=O)[nH]1)Cc1ccccc1OC2", "Percent Effect": 1.42},
      {"smiles": "O=c1ccc(S(=O)(=O)N2CCCC2)cn1CC1CCCCO1", "note": "(centres undefined)", "Percent Effect": 6.91},
      {"smiles": "Cn1ccc(NC(=O)CN2CCN(C3CCCC3)C(=O)C2)n1", "Percent Effect": 4.97},
      {"smiles": "O=C(O)c1cnc(OCC2CC2)c(Cl)c1", "Percent Effect": -1.49},
      {"smiles": "COc1ccc2c(c1)CCCN(C(=O)NCC1CCCO1)C2", "note": "(centres undefined)", "Percent Effect": 5.17},
      {"smiles": "CN1CC(C(=O)NCc2ccc(Br)cc2F)CC1=O", "note": "(centres undefined)", "Percent Effect": 8.64},
      {"smiles": "COCCN(C)c1cnn(C)c(=O)c1Br", "Percent Effect": -10.9},
      {"smiles": "Cc1cc(Br)ccc1C(=O)Nc1c(C(N)=O)n[nH]c1C", "Percent Effect": 1.52},
      {"smiles": "CCC(C)C(=O)Nc1ccc(CCN2CCOCC2)cc1", "note": "(centres undefined)", "Percent Effect": 11.3},
      {"smiles": "CCC(CO)NC(=O)c1cc(COc2ccc(OC)cc2Cl)[nH]n1", "note": "(centres undefined)", "Percent Effect": -8.13},
      {"smiles": "CN(Cc1ccsc1)C(=O)c1nc(N2CCCC2)ncc1Cl", "Percent Effect": -1.6},
      {"smiles": "CN(CCCO)C(=O)c1cc(COc2ccc3c(c2)CCCC3)on1", "Percent Effect": -1.01},
      {"smiles": "CN(C)S(=O)(=O)c1ccc(=O)n(CC2CCCCO2)c1", "note": "(centres undefined)", "Percent Effect": 8.37},
      {"smiles": "COC(=O)N1CCCCC1C(=O)N1CCN(c2cccnc2)CC1", "note": "(centres undefined)", "Percent Effect": -4.3},
      {"smiles": "Cc1c(NCCO)cccc1OC1CCCC1", "Percent Effect": -6.27},
      {"smiles": "COc1cccc(C)c1C(=O)N1CCc2ncnc(NCCO)c2CC1", "Percent Effect": -1.45},
      {"smiles": "Cc1cc(N2CCOC(c3ccccn3)C2)nc(N)n1", "note": "(centres undefined)", "Percent Effect": 10.1},
      {"smiles": "CC(C)NC(=O)C1(Cc2ccccc2-c2ccccc2)CCCNC1", "note": "(centres undefined)", "Percent Effect": 13.9},
      {"smiles": "CN1CCOC(CNCC(=O)NCCc2ccc3c(c2)OCCO3)C1", "note": "(centres undefined)", "Percent Effect": -5.82},
      {"smiles": "CC(C)Cc1cc(C(=O)N2CCC(Cc3cnn(C)c3)C2)cc(O)n1", "note": "(centres undefined)", "Percent Effect": -2.83},
      {"smiles": "CCc1ccc(NC(=O)CCN2CC(n3nc(C)cc3C)C2)cc1", "Percent Effect": -4.58},
      {"smiles": "Cc1ccnc2c1NC(=O)CN2C(=O)CCc1ccccc1", "Percent Effect": -1.93},
      {"smiles": "CC(C)c1cc(NCc2csc(N(C)C)n2)nc(N)n1", "Percent Effect": -10.6},
      {"smiles": "Cn1ccc(N2CCCC(NC(=O)c3ccsc3)C2=O)n1", "note": "(centres undefined)", "Percent Effect": -4.2},
      {"smiles": "Cc1nnc(CN(Cc2cccc3c2OCO3)CC2CCCO2)n1C", "note": "(centres undefined)", "Percent Effect": -6.12},
      {"smiles": "O=c1c(CN2CCOCC2)coc2ccc(Cl)cc12", "Percent Effect": -2.73},
      {"smiles": "Cn1cnnc1C1CCCN(Cc2nc(Cc3ccccc3)no2)C1", "note": "(centres undefined)", "Percent Effect": 12.2},
      {"smiles": "CSc1nccc(N2CCC3(CCCN(CCc4ccccc4)C3)C2)n1", "note": "(centres undefined)", "Percent Effect": 5.34},
      {"smiles": "Cc1nc(CNCC2CNc3ccnn3C2)cs1", "note": "(centres undefined)", "Percent Effect": -8.22},
      {"smiles": "CC(C)N(Cc1ccccn1)C(=O)CCC(=O)c1ccc(F)cc1F", "Percent Effect": -0.0134},
      {"smiles": "CN(C)c1ccc(C(=O)N(Cc2ccncc2)CC2CCCO2)nn1", "note": "(centres undefined)", "Percent Effect": -3.6},
      {"smiles": "CC(NCC(=O)Nc1ccc(N2CCCCCC2)cc1)c1cccs1", "note": "(centres undefined)", "Percent Effect": 16.8},
      {"smiles": "Cc1nccn1-c1cccc(N2CCC(OCC3CCCCO3)CC2)n1", "note": "(centres undefined)", "Percent Effect": 6.51},
      {"smiles": "CCN(Cc1cccnc1)C1CCN(c2ccccc2)C1=O", "note": "(centres undefined)", "Percent Effect": -2.42},
      {"smiles": "CCC(C)C(=O)N(Cc1ccccn1)C1CC1", "note": "(centres undefined)", "Percent Effect": 2.05},
      {"smiles": "Cc1nn(C2CCCC2)c2nc(C(C)(C)CN3CCN(C)CC3)[nH]c12", "Percent Effect": 14.1},
      {"smiles": "O=C(NCc1nnc2n1CCC2)c1ccc(Br)s1", "Percent Effect": -4.78},
      {"smiles": "COC(=O)Cn1c(C)cc(=O)c2cc(F)ccc21", "Percent Effect": 1.38},
      {"smiles": "COC(=O)c1ccc(Cn2cccc(C(F)(F)F)c2=O)s1", "Percent Effect": 3.31}
    ]}
  ]
}
